Measured values taken from PubChem BioAssay.
Records with an inconclusive call do not appear. Calls of active or inactive are those of the source.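 The calls were made as follows, unless noted: active = Her2 level under about 52% in both replicate screens, with viability over 70% of control (limit read from the data); inconclusive = Her2 under the limit in one screen only, or viability under 70%; inactive = Her2 level above the set limit.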

Legend:
[1] = Her2 expression decrease, cell viability multiplex – SKBR3 breast tumor cells, AlphaScreen, ATP viability, primary screen (AID 461); conditions: SKBR3 Her2 protein level, 18-24 h, measured here: SKBR3 viability, ATP luminescence, at 10 µM;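 as to Her2 level: lower value means less Her2 protein in the cells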;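 as to viability: percent of carrier control wells set as 100% viability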
[2] = biological target: Receptor tyrosine-protein kinase erbB-2 (Homo sapiens) (UniProt P04626); experiment: as above; conditions: 18-24 h, at 10 µM, stronger effect = lower value
Chain of Receptor tyrosine-protein kinase erbB-2 (Homo sapiens) (P04626 whole entry, looked up): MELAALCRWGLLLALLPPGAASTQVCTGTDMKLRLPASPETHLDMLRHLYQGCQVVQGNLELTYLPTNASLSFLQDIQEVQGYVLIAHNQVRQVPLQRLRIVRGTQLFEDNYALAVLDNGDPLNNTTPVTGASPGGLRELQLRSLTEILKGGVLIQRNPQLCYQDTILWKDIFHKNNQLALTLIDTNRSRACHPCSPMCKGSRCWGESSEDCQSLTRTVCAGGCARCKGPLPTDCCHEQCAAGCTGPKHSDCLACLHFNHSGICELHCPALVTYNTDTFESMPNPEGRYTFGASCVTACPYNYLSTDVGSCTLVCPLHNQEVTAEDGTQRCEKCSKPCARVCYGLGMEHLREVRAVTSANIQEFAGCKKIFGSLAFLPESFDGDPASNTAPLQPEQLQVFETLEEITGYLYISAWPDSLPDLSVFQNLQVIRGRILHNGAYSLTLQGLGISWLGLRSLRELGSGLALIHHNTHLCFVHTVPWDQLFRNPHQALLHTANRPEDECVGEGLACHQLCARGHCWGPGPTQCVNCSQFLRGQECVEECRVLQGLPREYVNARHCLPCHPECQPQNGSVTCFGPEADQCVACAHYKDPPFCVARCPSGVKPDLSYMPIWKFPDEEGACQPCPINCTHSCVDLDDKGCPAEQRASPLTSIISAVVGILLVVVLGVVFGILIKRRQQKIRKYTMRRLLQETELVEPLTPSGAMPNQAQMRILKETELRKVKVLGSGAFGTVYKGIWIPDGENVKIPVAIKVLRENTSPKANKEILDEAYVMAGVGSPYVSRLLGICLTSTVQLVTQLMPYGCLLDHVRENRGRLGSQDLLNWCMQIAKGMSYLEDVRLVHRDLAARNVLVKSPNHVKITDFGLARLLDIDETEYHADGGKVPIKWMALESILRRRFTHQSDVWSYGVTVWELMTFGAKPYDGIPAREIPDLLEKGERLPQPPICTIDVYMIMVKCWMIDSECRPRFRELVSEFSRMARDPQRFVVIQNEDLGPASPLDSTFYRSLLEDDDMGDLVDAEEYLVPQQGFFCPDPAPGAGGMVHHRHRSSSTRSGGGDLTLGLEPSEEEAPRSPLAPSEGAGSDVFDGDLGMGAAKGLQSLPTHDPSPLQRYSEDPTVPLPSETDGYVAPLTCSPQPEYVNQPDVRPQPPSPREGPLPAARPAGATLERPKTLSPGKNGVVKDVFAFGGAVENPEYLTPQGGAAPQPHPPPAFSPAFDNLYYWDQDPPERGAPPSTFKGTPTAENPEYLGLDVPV

[3] = reduced viability of SK-BR-3 breast cancer cells – cell-based, 24 h, human, pilot screen (AID 572;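 active = viability at or below 10% of carrier control in both of two separate runs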;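 also: compound exposure lasted between 18 and 24 h rather than exactly 24 h; 100% = carrier-treated control wells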); conditions: SK-BR-3 viability, CellTiter-Glo luminescence, at 10 µM, stronger effect = lower value
[4] = HUVEC growth inhibition – cell-based, human, primary screen (AID 575;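 active = viability at or below 30% in both replicate assays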;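 also: 100% = median of untreated cell wells with 0.1% DMSO on each plate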); conditions: HUVEC proliferation, CellTiter-Glo luminescence, 72 h; at 10 µM; stronger effect = lower value
[5] = H69AR cell proliferation blockers – human, duplicate replicates, primary screen (AID 580;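 active = viability at or under a set limit in both replicates, limit being median viability minus 3 SD, cut at about 48% in these data, passing the limit was not always enough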;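 also: 100% = mean luminescence of untreated wells and 0% = no signal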); conditions: H69AR lung tumor cells viability, ATP luminescence, 72 h; at 10 µM; stronger effect = lower value
[6] = MRP1 drug-resistance reversers in H69AR cells – cell-based, doxorubicin co-treatment, pilot screen (AID 601;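 active = viability loss from added drug above about 55%, and viability with drug at most 40%, in both replicates, limit read from the data, passing the limit was not always enough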); conditions: CellTiter-Glo, 72 h, at 10 µM; for differential viability (reversal): stronger effect = higher value
[7] = yeast transport mutant growth inhibition pilot in 384-well plates, post-Golgi transport modulator project (AID 636; in the data active = inhibition above about 31%); conditions: absorbance 615 nm, about 18 h, stronger effect = higher value
[8] = growth suppression of yeast trafficking mutant, preliminary HTS, modulators of trafficking downstream of Golgi apparatus project, 1536-format plate, OD 615 nm (AID 637; in the data active = inhibition above about 30%); conditions: yeast transport mutant growth, absorbance 615 nm, 18 h; stronger effect = higher value
[9] = S. cerevisiae growth inhibition in permissive medium (OD615), pilot counter-assay for S. cerevisiae lifespan shortening project, permissive growth control (AID 705;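 active = growth inhibition above 25% in both replicates, a cutoff set 3 SD above the mean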); conditions: OD615, 24 h, at 10 µM, stronger effect = higher value
[10] = S. cerevisiae growth inhibition in restrictive medium, OD615, pilot screen, restrictive growth control, yeast lifespan reduction project (AID 706;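 active = growth inhibition above a set limit, 3 SD over mean compound inhibition, in both replicates, cut at about 43% in these data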;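 also: modified DeaD lifespan yeast strain shifted to restrictive glucose medium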); conditions: OD615, 48 h, at 10 µM, stronger effect = higher value
[11] = viability of HCT116 without oncogenic beta-catenin – human colon tumor cells, pilot screen (AID 823;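 active = cell viability at or below a set limit in both duplicate runs, the limit being the all-compound median minus 4 SD, cut at about 23% in these data, passing the limit was not always enough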;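 also: 0% = wells killed by 20 µM Hyamine and 100% = untreated DMSO cell wells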); conditions: HCT116 beta-catenin knockout viability, CellTiter-Glo, 60 h; at 10 µM; stronger effect = lower value
[12] = viability of PTEN-null HCT116 cells – cell-based, HCT116 clonal line, CellTiter-Glo, pilot screen (AID 824;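 active = viability at or below 27.92% in each of two runs, the all-compound median minus 4 SD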;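 also: 0% = 20 µM Hyamine control and 100% = vehicle cell control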); conditions: HCT116 PTEN-deleted viability, 60 h, at 10 µM, stronger effect = lower value
[13] = RAM pathway blockade in budding yeast – dse1pr::URA3 reporter, 5-FOA selection, pilot screen (AID 869;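 active = inhibition over a set limit, the all-compound mean plus 3 SD, in both replicate runs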;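 also: 0% = DMSO wells with no growth and 100% = 10 µM 1-NA-PP1 with full growth; RAM network block rescues cells from 5-FOA so hits raise OD615 growth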); conditions: S. cerevisiae dse1pr::URA3 5-FOA growth, OD615, 2 d; at 10 µM; stronger effect = higher value; strain carries analog-sensitive mutant Cbk1 kinase
[14] = RAM signaling pathway blockade in yeast – S. cerevisiae, Pdr1DBD-CYC8 efflux-inhibited sensitized strain, primary screen (AID 1298;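 active = RAM network inhibition above 8.4% in each of two replicates, 3 SD over the compound average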;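 also: 0% = DMSO untreated cells without growth and 100% = 10 µM 1-NA-PP1 full growth; higher means more yeast growth rescued from 5-FOA killing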); conditions: S. cerevisiae cbk1-as DSE1-URA3 strain, 5-FOA growth OD615, 2 d; at 50 µM; stronger effect = higher value
[15] = doxorubicin toxicity protection in MRP-1 cells – H69AR cells, CellTiter-Glo, duplicate, MRP-1 activator project, pilot screen (AID 807;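 active = viability increase at or above a cutoff of the median across tested compounds plus 3 SD, cut at about 8.5% in these data, passing the limit was not always enough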;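 also: compound pretreatment 18-22 h then 72 h combined with doxorubicin; 0% = doxorubicin alone and 100% = vehicle without doxorubicin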); conditions: H69AR viability with doxorubicin, CellTiter-Glo luminescence; at 10 µM; stronger effect = higher value
[16] = H69AR cells + 2 uM doxorubicin, measured here: viability with 2 uM doxorubicin, stronger effect = lower value
[17] = H69AR cells, compound alone cytotoxicity

Cc1noc(/C=C/N(C)C)c1S(=O)(=O)N1CCCC(C(=O)N2CCCCC2)C1 (stereo not given)
97.3%: viability [6, 17]
84%: viability [1]
101%: viability [6, 16]
inactive: Her2 level [2] 97% | viability [3] 84% | viability [4] 95.9% | viability [5] 97.3% | differential viability (reversal) ([6]; H69AR cells + 2 uM doxorubicin) -3.44% | inhibition [7] 1.07% | inhibition [8] -7.21% | growth inhibition [9] 4.08% | growth inhibition [10] 5.73% | viability [11] 87.4% | viability [12] 85.2% | inhibition [13] 1.34% | RAM network inhibition [14] 5.03%

Cc1ccc(C(=O)CSc2n[nH]c(-c3ccco3)n2)cc1C
105%: viability [6, 16]
inactive: Her2 level [2] 104% | viability [3] 106% | viability [4] 99.2% | viability [5] 101% | differential viability (reversal) ([6]; H69AR cells + 2 uM doxorubicin) -3.95% | inhibition [7] -4.68% | inhibition [8] -4.67% | growth inhibition [9] -13.8% | growth inhibition [10] 3.79% | viability [11] 101% | viability [12] 107% | inhibition [13] 0.765% | RAM network inhibition [14] 0.94%
106%: viability [1]
101%: viability [6, 17]

Cc1noc(/C=C/N(C)C)c1S(=O)(=O)N1CCCC(C(=O)NC2CCCCC2)C1 (stereo not given)
105%: viability [6, 16]
88.6%: viability [6, 17]
inactive: Her2 level [2] 99.5% | viability [3] 99% | viability [4] 75.7% | viability [5] 88.6% | differential viability (reversal) ([6]; H69AR cells + 2 uM doxorubicin) -16.5% | inhibition [7] -3.07% | inhibition [8] -3.5% | growth inhibition [9] 2.12% | growth inhibition [10] -9.03% | viability [11] 93% | viability [12] 88.4% | inhibition [13] 0.78% | RAM network inhibition [14] 5.71%
99%: viability [1]

Cc1cc(N2CCOCC2)nc2ccc(NC(=O)C3CCC(C)CC3)cc12 (stereo not given)
inactive: Her2 level [2] 110% | viability [3] 73.5% | viability [4] 62.5% | viability [5] 76.3% | differential viability (reversal) ([6]; H69AR cells + 2 uM doxorubicin) -9.34% | inhibition [7] -0.27% | inhibition [8] -6.67% | growth inhibition [9] -11.1% | growth inhibition [10] 0.545% | viability increase [15] -4.21% | viability [12] 81% | inhibition [13] 1.95% | RAM network inhibition [14] 4.29%
76.3%: viability [6, 17]
85.7%: viability [6, 16]
73.5%: viability [1]

C/C=C/COC(=O)c1[nH]c2c(c1C)C(=O)CC(c1ccc(N(C)C)cc1)C2 (stereo not given)
41.9%: viability [6, 17]
active: inhibition [8] 49.8%
inactive: Her2 level [2] 94% | viability [3] 92% | viability [4] 62.4% | differential viability (reversal) ([6]; H69AR cells + 2 uM doxorubicin) -30.1% | inhibition [7] 2% | growth inhibition [9] -10.2% | growth inhibition [10] -9.05% | viability increase [15] -2.69% | viability [11] 60.6% | viability [12] 66.6% | inhibition [13] 1.9% | RAM network inhibition [14] 4.88%
92%: viability [1]
72.1%: viability [6, 16]

CCn1c(NC(=O)c2cccc(Cn3cc(Cl)cn3)c2)nc2ccccc21
56.5%: viability [6, 17]
93.5%: viability [1]
65.1%: viability [6, 16]
inactive: Her2 level [2] 75% | viability [3] 93.5% | viability [4] 69% | differential viability (reversal) ([6]; H69AR cells + 2 uM doxorubicin) -8.54% | inhibition [7] -0.53% | inhibition [8] 0.16% | growth inhibition [9] -10.1% | growth inhibition [10] 7.82% | viability increase [15] -0.12% | viability [11] 40.3% | viability [12] 40.1% | inhibition [13] 0.95% | RAM network inhibition [14] 4.07%

CCOc1ccccc1C1CC(c2ccc(Br)cc2)Nc2nc(N)nn21 (stereo not given)
active: viability [5] 25.7%
inactive: Her2 level [2] 102% | viability [3] 91.5% | viability [4] 63.3% | differential viability (reversal) ([6]; H69AR cells + 2 uM doxorubicin) -45.9% | inhibition [7] -2.13% | inhibition [8] 0.16% | growth inhibition [9] 9.24% | viability increase [15] -2.25% | viability [11] 69.3% | viability [12] 73.2% | inhibition [13] 2.62% | RAM network inhibition [14] 4.4%
25.7%: viability [6, 17]
71.6%: viability [6, 16]
91.5%: viability [1]

CCOC(=O)c1cc2c(=O)n3ccccc3nc2n(CC2CCCO2)c1=NC(C)=O (stereo not given)
inactive: Her2 level [2] 95.5% | viability [3] 99% | viability [4] 102% | viability [5] 81.1% | inhibition [7] -6.71% | inhibition [8] -2.22% | growth inhibition [9] -22.2% | growth inhibition [10] -17.4% | viability increase [15] 0.08% | viability [11] 97.6% | viability [12] 93.8% | inhibition [13] 0.525% | RAM network inhibition [14] 3.93%
99%: viability [1]

COCCn1c(SCC(=O)N2CCc3ccccc32)nc2c(c1=O)SC(C)C2 (stereo not given)
inactive: Her2 level [2] 104% | viability [3] 77% | viability [4] 67.8% | viability [5] 78.8% | inhibition [7] -3.87% | inhibition [8] -2% | growth inhibition [9] 6.33% | growth inhibition [10] 13.2% | viability increase [15] -2.72% | viability [11] 94.1% | viability [12] 94.3% | inhibition [13] 0.465% | RAM network inhibition [14] 6.03%
77%: viability [1]
